Data on eight compounds can be found in PubChem BioAssay.

Several values for one entry are separate records, joined by “and”; a condition that tells them apart may be missing. Equal values may be shown once. Records with an inconclusive call do not appear. Activity calls are given as the source filed them. Unless noted, no rule for the calls is given here.

Assay [1] is described as follows: hESC survival regulators, cell-based (AID 493140).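 Also: cells exposed to compounds for four days before counting.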 The following applies: human embryonic stem cell survival screen; stronger effect = higher value.
Assay [2] can be described thus: sensitizers of A549 cells to miR-34 induction, primary screen, imaging, A549 dox-inducible miR-34, nuclei and caspase counts (AID 1347080;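 active = compounds whose cell count with miR-34 switched on is under 0.7 times the count with it off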). The following applies: A549 miR-34 inducible, Hoechst nuclei count, 48 h.
The nature of assay [3]: inhibitors of Cryptococcus chitosan production, flow cytometry, Cibacron Brilliant Red staining (AID 1347148).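 Also: compound exposure lasted three days at 37 degrees C.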 The following applies: Cryptococcus neoformans chitosan, stronger effect = lower value; at 10 µM unless noted.
In assay [4] the target is ATP-dependent translocase ABCB1 (Homo sapiens) (UniProt P08183). The assay is described as follows: MDR1 (ABCB1) efflux transporter inhibition, cell-based (AID 377; in the data active = fluorescence slope change above about 50%). Conditions: MDR1-expressing cells, fluorescent substrate accumulation slope; stronger effect = higher value; concentration not given here.
Sequence of ATP-dependent translocase ABCB1 (Homo sapiens) (P08183 whole entry, looked up): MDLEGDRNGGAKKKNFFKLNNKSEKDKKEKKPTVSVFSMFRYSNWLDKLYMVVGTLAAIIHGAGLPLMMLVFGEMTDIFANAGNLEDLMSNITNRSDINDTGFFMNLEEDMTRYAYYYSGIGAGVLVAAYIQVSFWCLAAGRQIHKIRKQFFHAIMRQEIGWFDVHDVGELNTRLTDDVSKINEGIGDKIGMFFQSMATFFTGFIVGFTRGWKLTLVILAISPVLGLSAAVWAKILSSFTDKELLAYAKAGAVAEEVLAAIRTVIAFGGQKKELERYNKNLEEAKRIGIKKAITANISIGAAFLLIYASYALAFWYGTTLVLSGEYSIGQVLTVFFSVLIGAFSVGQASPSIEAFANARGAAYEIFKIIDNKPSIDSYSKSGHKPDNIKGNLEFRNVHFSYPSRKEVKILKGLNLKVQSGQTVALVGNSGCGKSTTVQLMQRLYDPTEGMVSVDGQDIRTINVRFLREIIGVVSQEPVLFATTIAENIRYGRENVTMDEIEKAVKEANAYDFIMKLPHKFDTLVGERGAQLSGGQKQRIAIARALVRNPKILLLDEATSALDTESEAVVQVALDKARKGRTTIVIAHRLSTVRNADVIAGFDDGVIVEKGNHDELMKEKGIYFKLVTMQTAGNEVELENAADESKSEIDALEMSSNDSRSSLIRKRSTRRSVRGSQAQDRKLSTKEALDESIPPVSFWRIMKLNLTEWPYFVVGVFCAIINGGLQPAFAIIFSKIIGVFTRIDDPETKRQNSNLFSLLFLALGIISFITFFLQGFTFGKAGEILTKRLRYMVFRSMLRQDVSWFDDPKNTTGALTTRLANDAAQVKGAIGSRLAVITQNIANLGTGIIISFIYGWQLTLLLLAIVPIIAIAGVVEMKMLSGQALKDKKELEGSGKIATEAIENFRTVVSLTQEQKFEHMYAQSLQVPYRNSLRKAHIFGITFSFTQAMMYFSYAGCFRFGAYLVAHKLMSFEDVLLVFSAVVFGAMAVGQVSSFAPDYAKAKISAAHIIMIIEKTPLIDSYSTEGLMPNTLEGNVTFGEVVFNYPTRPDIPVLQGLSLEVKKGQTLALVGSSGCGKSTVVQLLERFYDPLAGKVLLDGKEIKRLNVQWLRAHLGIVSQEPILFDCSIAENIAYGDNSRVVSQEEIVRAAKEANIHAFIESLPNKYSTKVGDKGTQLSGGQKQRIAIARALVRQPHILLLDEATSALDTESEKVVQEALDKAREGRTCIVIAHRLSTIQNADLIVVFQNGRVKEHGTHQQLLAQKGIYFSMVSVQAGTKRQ
The nature of assay [5]: circadian clock period modulators, cell-based, LOPAC library, luminescence reporter (AID 2774).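 Also: values are relative to mean of DMSO wells on each plate.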 Conditions: circadian reporter cells, at 7 µM, actives lie on both sides.
A short description of assay [6]: liver-stage malaria parasite growth inhibition, primary screen, cell-based, HepG2, luciferase luminescence, HepG2 viability (AID 624349; in the data active = parasite load remaining mostly below about 12%, no sharp cut-off; inactive = mostly above about 10%;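 also: 100% = mean of DMSO negative control wells on the same plate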). Conditions: P. berghei liver stage in HepG2, luciferase luminescence, concentration not given here; parasite load remaining: stronger effect = lower value; viability: measured here: HepG2 viability without parasites.
Assay [7] has as its system Hepatitis C virus NS3 helicase. Nature of the assay: HCV NS3 helicase inhibitors, primary screen, biochemical, fluorescence polarization, LOPAC1280 library (AID 687035; in the data active = inhibition above about 37%). The following applies: Purified HCV NS3 helicase, Cy5-dT15 ssDNA binding fluorescence polarization; stronger effect = higher value; concentration not given here. For orientation: Polarisation of emitted light reports the rotation of a fluorescent probe.

Assay [8] in a line: Cy5 fluorescence quenching or enhancement artefacts, artefact control for HCV NS3 helicase inhibitor project, biochemical, LOPAC1280 (AID 687037). The following applies: Cy5-DNA-NS3h complex fluorescence interference counterscreen. A general note: A counterscreen serves to expose hits that act by an unwanted route or on another target.
Assay [9] is described as follows: phospholipid biosynthesis inhibitors in animal cells, primary screen, cell-based, LOPAC library, screen 4 (AID 1347384). Conditions: phospholipid biosynthesis inhibition screen, at 10 µM.
Assay [10] is described as follows: survival rescue of mitochondrial mutant cells in low glucose, primary screen, MELAS cybrids, Rieske KO mouse fibroblasts, CellTiter-Glo (AID 1508586;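 active = mean z-score across replicates of 1.96 or higher in either the MELAS or the Rieske mutant cell line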;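 also: z relative to plate mean and SD of compound and empty wells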). A general note: Cellular ATP, detected with luciferase, serves as a proxy for viable cell number.
Assay [11] is described as follows: viability rescue of complex I mutant cybrids, primary screen, cell-based, galactose medium, ATP luminescence (AID 1645843;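 active = z-score of at least 1.8 in each of two replicates, scored against plate mean and spread of sample wells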;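 also: positive z means more ATP and so rescue of galactose-driven cybrid death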). Conditions: complex I mutant cybrid cells, 72 h, stronger effect = higher value.
Setting [12] is: stronger effect = lower value, cell number ratio, induced over uninduced.
Where [13] appears, read: measured here: relative caspase fold change +Dox/-Dox.
The mark [14] stands for this setting: measured here: total cells with miR-34 induction, stronger effect = lower value.
Where [15] appears, read: measured here: total cells without miR-34 induction.

On to `CC/C=C\C/C=C\C/C=C\C/C=C\C/C=C\CCCCCC(=O)O`, for which the survival in [1] is 78 (inactive). Moreover, the fold change is 0.983 (inactive) and 0.953 (inactive) in assay [2] (setting [12]); 0.972 and 0.777 in [2] (setting [13]). Further, the cell count was 5080 and 5820 in [2] (setting [14]); 5170 and 6110 in [2] (setting [15]). Further, the fold fluorescence in assay [3] is 5.56 (inactive).
As to `CCCCC[C@H](O)/C=C/C1=C(CCCCCCC(=O)O)C(=O)CC1`, the survival in assay [1] is 68.1 (inactive). Moreover, the fold change is 0.976 (inactive) and 0.956 (inactive) in assay [2] (setting [12]); 1.34 and 1.33 in assay [2] (setting [13]). The cell count is 6120 and 6210 in assay [2] (setting [14]); 6270 and 6500 in assay [2] (setting [15]). Also, the fold fluorescence in assay [3] is 3.81 (inactive).
For the compound `CCCCCCCC/C=C\C/C=C\C/C=C\CCCC(=O)NCCO`, the survival in assay [1] was 87.2 (inactive). The fold change in [2] (setting [12]) is 0.911 (inactive) and 1.07 (inactive); in [2] (setting [13]) it was 0.981 and 0.763. The cell count in [2] (setting [14]) was 6100 and 5740; in [2] (setting [15]), 6690 and 5350. For the same compound, the fold fluorescence in assay [3] is 4.64 (inactive).
With `CCCCCC#CCC#CCC#CCC#CCCCC(=O)O`, in assay [1], the survival was 87.3 (inactive). In addition, the fold change in assay [2] (setting [12]) is 0.956 (inactive) and 0.974 (inactive); in assay [2] (setting [13]) it was 1.11 and 0.98. Besides, the cell count is 5420 and 5670 in [2] (setting [14]); 5670 and 5820 in assay [2] (setting [15]). Also, the fold fluorescence in assay [3] was 5.73 (inactive).
In the case of `CCCCC/C=C\C/C=C\C/C=C\C/C=C\CCCCCC(=O)O`, the survival in assay [1] is 79.5 (inactive). In addition, the fold change in assay [2] (setting [12]) is 1.01 (inactive) and 0.958 (inactive); in [2] (setting [13]) it was 1.23 and 0.967. Besides, the cell count in assay [2] (setting [14]) is 6030 and 5700; in assay [2] (setting [15]), 5980 and 5950. The fold fluorescence in [3] is 4.08 (inactive).
Take `CCCCCCCC/C=C\CCCCCCCC(=O)OC[C@H](CO)OC(C)=O`: in [1], the survival was 98.6 (inactive). Moreover, the fold change was 0.972 (inactive) and 0.952 (inactive) in [2] (setting [12]); 0.87 and 0.868 in assay [2] (setting [13]). Also, the cell count in assay [2] (setting [14]) was 6120 and 5660; in assay [2] (setting [15]), 6290 and 5950. In addition, the fold fluorescence in [3] is 5.82 (inactive).
Regarding `COc1ccc(-c2ccc(N)[n+](CCCC(=O)O)n2)cc1`, the fluorescence slope change in assay [4] was 101% (active). Further, the period change in assay [5] was 0.235 h (inactive). Moreover, in assay [1], the survival is 6.75 (inactive). Besides, the parasite load remaining in assay [6] is 113% (inactive) and 70.4% (inactive). Moreover, the viability in assay [6] is 102% and 78.3%. In addition, the inhibition in [7] was -3% (inactive). Besides, in assay [8], the fluorescence ratio (interference) is 0.9 (inactive). Further, the fold change in assay [2] (setting [12]) is 0.962 (inactive) and 0.851 (inactive); in assay [2] (setting [13]), 1.4 and 1.26. In addition, the cell count in assay [2] (setting [14]) is 9690 and 9480; in assay [2] (setting [15]) it was 10100 and 11100. Moreover, the result in [9] was inactive. For the same compound, the z-score in assay [10] (MELAS cybrid survival, CellTiter-Glo 48 h, stronger effect = higher value) was 0.473 (inactive); in assay [10] (Rieske KO mouse fibroblast survival, CellTiter-Glo 72 h) it was 0.0476; in [11] it was 0.685 (inactive).
For `CC1CNCCN1S(=O)(=O)c1cccc2cnccc12` (stereo unspecified), the period change in [5] is 0.05 hour (inactive) and -0.065 hour (inactive). Also, the survival in assay [1] was 216 (active). Further, the inhibition in [7] is -1% (inactive). The fluorescence ratio (interference) in assay [8] was 0.9 (inactive). Moreover, the fold change in assay [2] (setting [12]) is 1.06 (inactive) and 1.03 (inactive); in assay [2] (setting [13]) it was 1.18 and 0.538. Also, the cell count in assay [2] (setting [14]) is 11400 and 1600; in assay [2] (setting [15]), 10700 and 1550. In [9], the call was inactive. For the same compound, the z-score in assay [11] is -1.29 (inactive).

What is called viability is a read-out of living cells in per cent, often relative to untreated cells. One may read the inhibition as the change of the read-out against control, counted positive when it falls.
